Laboratory results as given in article PMC4336329 (PLoS ONE, 2015).
The campaign covered roughly 310,000 compounds. About 14,000 (4.5%) showed an effect of 50% or more. Effects have a minus sign here. What follows is part of a selection rich in strong results, with near analogues and random picks from the rest.

biological target: human ether-à-go-go-related gene (hERG) potassium channel (human, UniProt Q12809); assay: primary screen, population patch clamp on CHO cells stably expressing hERG; higher = less effect of the substance
Sequence (Q12809 whole entry, looked up): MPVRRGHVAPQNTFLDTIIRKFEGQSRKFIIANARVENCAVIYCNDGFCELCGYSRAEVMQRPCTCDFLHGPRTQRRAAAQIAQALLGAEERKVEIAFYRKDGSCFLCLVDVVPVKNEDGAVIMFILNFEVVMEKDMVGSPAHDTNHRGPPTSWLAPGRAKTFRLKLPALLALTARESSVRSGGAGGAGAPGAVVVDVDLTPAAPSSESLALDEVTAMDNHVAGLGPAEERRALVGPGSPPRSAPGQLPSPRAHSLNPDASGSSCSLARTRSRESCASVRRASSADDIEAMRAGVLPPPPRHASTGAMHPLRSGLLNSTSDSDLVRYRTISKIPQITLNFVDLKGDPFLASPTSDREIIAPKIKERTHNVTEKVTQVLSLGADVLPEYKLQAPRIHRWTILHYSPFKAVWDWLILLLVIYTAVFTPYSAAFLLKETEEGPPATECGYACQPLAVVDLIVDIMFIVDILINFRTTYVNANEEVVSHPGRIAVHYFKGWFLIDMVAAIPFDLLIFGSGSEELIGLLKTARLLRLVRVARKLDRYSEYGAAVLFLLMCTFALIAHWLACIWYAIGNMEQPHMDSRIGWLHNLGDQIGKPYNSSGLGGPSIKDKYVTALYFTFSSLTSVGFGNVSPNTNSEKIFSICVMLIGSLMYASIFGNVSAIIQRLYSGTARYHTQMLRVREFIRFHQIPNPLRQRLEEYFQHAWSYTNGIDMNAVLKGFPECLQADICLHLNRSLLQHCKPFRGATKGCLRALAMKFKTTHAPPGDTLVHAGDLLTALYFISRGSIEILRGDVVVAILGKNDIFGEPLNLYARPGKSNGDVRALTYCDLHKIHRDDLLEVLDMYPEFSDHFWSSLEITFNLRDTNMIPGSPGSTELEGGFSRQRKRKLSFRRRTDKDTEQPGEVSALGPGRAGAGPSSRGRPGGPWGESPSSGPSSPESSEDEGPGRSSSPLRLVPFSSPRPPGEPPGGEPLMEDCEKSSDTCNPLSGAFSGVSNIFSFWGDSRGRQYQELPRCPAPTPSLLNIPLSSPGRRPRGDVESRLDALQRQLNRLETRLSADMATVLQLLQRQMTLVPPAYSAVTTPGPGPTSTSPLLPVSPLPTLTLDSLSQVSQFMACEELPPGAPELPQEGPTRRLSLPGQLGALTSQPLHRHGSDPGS
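Further: peak tail current of the secondary pulse compared with the same well before compound.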

Structure (SMILES)	hERG current change (%, negative = inhibition) at 10uM [%]
CN1CCCN(C(=O)c2ccc(Cl)cc2)CC1	5.68
Cc1ccnc(SCCn2c(N3CCN(C)CC3)nc3c2c(=O)n(C)c(=O)n3C)n1	13.6
O=C(CSc1nccc(=O)[nH]1)N1CCOCC1	3.03
Cc1ccc(-c2cc(-c3ccc(C)cc3)[n+](-c3ccc(C(=O)[O-])cc3)c(-c3ccc(C)cc3)c2)cc1	-26.8
O=[N+]([O-])c1ccc(N2CCN(c3ccccc3F)CC2)c(S(=O)(=O)N2CCOCC2)c1	-5.12
Cc1ccc(NC(=O)CSc2nnc(-c3cnccn3)n2C)cc1C	-5.78
CCN1CCN(C(=O)C(NS(=O)(=O)c2ccc3nc(C)sc3c2)C(C)C)CC1 (centres unmarked)	0.194
Cc1ccc(C(=O)N/C(=C\c2ccc(-c3ccccc3[N+](=O)[O-])o2)C(=O)NCCCN(C)C)cc1	-74.5
Cc1cc2c(NC(=O)Nc3ccc(F)cc3)cccc2nn1	8.16
O=S(=O)(CCN1CCOCC1)c1ccc(OC(F)(F)F)cc1	2.9
CN(C)CCCn1c(=O)n(Cc2ccco2)c(=O)c2c3c(sc21)CCCCC3	-71.1
COCCSc1ccccc1C(=O)N1CCN(c2ccccc2OC)CC1	8.73
Br.Cc1ccc(C(=O)C(c2ccccc2)N2Cc3ccccc3C2=N)cc1 (centres unmarked)	-60.3
C/C(=N\NC(N)=S)C1(C)CCCCC1	9.27
O=C(CCCc1nc2ccccc2s1)NCc1ccc(F)cc1	-37.4
COC(=O)CCCC1=CC2=CC(=O)C(C)(OC(=O)c3cccs3)C(=O)C2=CN1CCc1c[nH]c2ccccc12 (centres unmarked)	15
COC(=O)C1=C(C)N(Cc2ccccc2)C(=NCc2ccccc2)N[C@H]1c1cccc(F)c1	-11.5
COCCCNC(=O)CSc1nc2ccccc2c(=O)n1CCCC(=O)NCC1CCCO1 (centres unmarked)	-0.988
Cn1nnc(NC(=O)c2ccc3ccccc3c2)n1	5.99

Structure (SMILES)	hERG current change (%, negative = inhibition) at 10uM [%]
O=C(O)/C=C\c1cccc(-n2cnnn2)c1	-1.3
COC(=O)CSc1nnc2n1C(C)(C)Cc1ccccc1-2	3.46
COc1cc(C(=S)N2CCCC2)ccc1OCC(N)=O	17.8
Nn1c(Nc2ccccc2)nc2ccccc2c1=O	14.2
CC(C)C[C@H](NC(=O)N1c2ccccc2NC(=O)[C@@H]1C(C)C)C(=O)N[C@@H](Cc1ccccc1)C(=O)O	-2.11
O=S(=O)(NCC(c1cccnc1)N1CCN(c2ccc(F)cc2)CC1)c1ccccc1 (centres unmarked)	-53.2
CCOC(=O)/C(=C/C=C1\Sc2ccccc2N1CC)C(C)=O	4.94
COc1ccccc1CNC(=O)c1cc(-c2ccncc2)nc2c(Cl)cccc12	10.5
CCOc1ccc(NC(=S)NCCN2CCN(Cc3ccccc3)CC2)cc1	-62.3
COc1ccccc1NC(C)=[N+](C)CCNS(=O)(=O)c1ccc(Cl)cc1.[I-]	-58.7
O=C(c1cccc(N2C(=O)C3C4C=CC(C4)C3C2=O)c1)N1CCN(c2ccccc2)CC1 (centres unmarked)	-1.68
COc1cc(O)c(C(CCN2CCCCC2)c2ccc(N(C)C)cc2)c(OC)c1 (centres unmarked)	-8.43
C(=N\c1nc2ccccc2n1CCN1CCOCC1)/c1cccs1	-20.7
Cc1ccc(OCC(O)CN2CC3(C)CC2CC(C)(C)C3)cc1.O=C(O)C(=O)O (centres unmarked)	-53.6
O=C(OCc1ccccc1)c1cc(S(=O)(=O)N2CCCCC2)ccc1N1CCOCC1	-27.3
Nc1c(C(=O)OC2CCCCC2)c2nc3ccccc3nc2n1CC1CCCO1 (centres unmarked)	-63.7
O=C(NCCc1nc2ccccc2[nH]1)/C(=C/c1ccc2c(c1)OCO2)NC(=O)c1ccccc1	-71.1
Cc1cc(C)cc(NC(=O)CN2CCC(C(=O)c3ccccc3)CC2)c1	-48.6
Cc1ccc(-c2ccc(/C=C3\SC(N4CCOCC4)=NC3=O)o2)cc1	-64.8

Structure (SMILES)	hERG current change (%, negative = inhibition) at 10uM [%]
CSc1nc(NCC(C)O)c2c3c(sc2n1)CN(C)CC3 (centres unmarked)	-42
CC(/C=C/c1ccc2c(c1)OCO2)=N\NC(=O)c1ccccc1	10.3
CCCS(=O)(=O)c1c(S(=O)(=O)CCC)c2cc(-c3ccncc3)ccn2c1C(=O)OC	-50.2
O=C(CN1CCOCC1)NNc1nc(-c2ccccc2)c2cc(Br)ccc2n1	-38.7
Cc1ccc(-n2nc(C(=O)O)cc2-c2ccc(Cl)cc2)cc1	24.9
O=C(Nc1ccc(N2CCN(C(=O)c3cccs3)CC2)cc1)c1ccc(F)cc1	-15.3
O=C1CC(c2ccccc2)CC(O)=C1C=NCCN1CCN(C(=S)Nc2cccc(Cl)c2)CC1 (centres unmarked)	-39.4
Cc1ccc(N2C(=O)[C@@H]3Cc4ccccc4CN3C2=O)cc1	-3.34
CCOc1ccc(NC(=O)CN2C(=O)NC(C)(c3ccc(OC(F)F)cc3)C2=O)cc1 (centres unmarked)	-16.1
Fc1cc(F)c2nc(Nc3nc4cc5c(cc4s3)OCO5)sc2c1	15.2
COc1cc(CNCCNCC(C)O)ccc1OCc1ccc(Cl)nc1 (centres unmarked)	-8.7
CC(=O)c1c(-c2ccc(C)cc2)nc2c3ccccc3ccn12	10.2
Cc1cc(NC(CC(C)C)C(=O)O)nc(Cc2ccccc2)n1 (centres unmarked)	9.96
CCN1CCC2(CC1)N=C(c1ccc(F)cc1)C(=S)N2C(=O)c1ccc(C(C)(C)C)cc1	-10.8
CCOC(=O)c1cccc(NC(=O)CCn2cccc2)c1	-27.7
CCn1c(SCc2nc3ccccc3c(=O)[nH]2)nnc1-c1ccncc1	-11.7
Cc1ccc(C(=O)NCc2ccccn2)o1	4.94
CC1(C)CC(=O)C(C=NCCN2CCN(C(=S)Nc3cccc(Cl)c3)CC2)=C(O)C1	-66.3
